High-throughput results (PubChem BioAssay)
PPARg SRC-2 ag: agonists of SRC-2 recruitment by human PPARgamma; P37231; PPARgamma LBD-SRC-2 recruitment, biochemical; activation, % at 8 µM; 200,000 tested, 0.34% active; AID 1032
PPARg SRC-1 ag: PPARgamma-driven SRC-1 recruitment agonism. P37231. PPARgamma-SRC-1 coactivator recruitment biochemical assay. activation, % at 8 µM. 200,000 tested, 0.41% active; in the data active means activation above about 19%
SRC3 TRFRET art: TR-FRET artefact, counter-screen to PPARgamma/SRC-3 agonist assay. PPARgamma/SRC-3 format; active compounds read high. TR-FRET ratio at 8 µM. 99,000 tested, 0.39% active. AID 1048; in the data active means TR-FRET ratio above about 2000
SRC2 TRFRET art: TR-FRET artefact, counter-screen to PPARgamma/SRC-2 agonist assay; active compounds read high; TR-FRET ratio at 8 µM; 200,000 tested, 0.4% active; in the data active means TR-FRET ratio above about 2000
SRC1 TRFRET art: flags TR-FRET format artefacts in PPARgamma SRC-1 recruitment agonist screen. TR-FRET detection artefact counter-screen, emission ratio; active compounds read high. TR-FRET ratio at 8 µM. 99,000 tested, 0.34% active. AID 1051; in the data active means TR-FRET ratio above about 2300
PPARg SRC-3 ag: PPARgamma-driven SRC-3 recruitment agonism; P37231; 200,000 tested, 0.26% active; activation, % at 8 µM; biochemical PPARgamma/SRC-3 coactivator recruitment assay; in the data active means activation above about 23%
PPARg SRC2 conf: human PPARgamma SRC-2 recruitment agonism, confirmation. biochemical SRC-2 recruitment by PPARgamma. 790 tested, 52% active. AID 1297. shares compounds with PPARg SRC-3 ag. activation, % at 8 µM
PPARg SRC1 ag: human PPARgamma SRC-1 recruitment agonism, confirmation. shares compounds with PPARg SRC-3 ag. PPARgamma–SRC-1 coactivator recruitment biochemical assay. activation, % at 8 µM. 790 tested, 43% active. AID 1300; in the data active means activation above about 20%
PPARg SRC3 ag: human PPARgamma SRC-3 recruitment agonism, confirmation. shares compounds with PPARg SRC-3 ag. biochemical PPARgamma-SRC-3 coactivator recruitment, agonist mode. activation, % at 8 µM. 790 tested, 29% active. AID 1301; in the data active means activation above about 24%
A number is an active result; – = inactive; · = no result shown. Most compounds without a hit are left out; they make up all but 0.9% or so of the library. Unless noted, no stated cut-off is given here; in the data, active means activation above about 22%; inactive means the rest.

SMILES	PPARg SRC-2 ag	PPARg SRC-1 ag	SRC3 TRFRET art	SRC2 TRFRET art	SRC1 TRFRET art	PPARg SRC-3 ag	PPARg SRC2 conf	PPARg SRC1 ag	PPARg SRC3 ag
CCSc1cnn(-c2ccccc2)c(=O)c1SCC	96.3	68.1	·	3615	·	122.7	64.9	41.1	47.1
O=C(/C=C/c1cccc([N+](=O)[O-])c1)N1CCN(Cc2ccc3c(c2)OCO3)CC1	–	–	–	–	–	–	·	·	·
CNC(=S)N1N=C(c2ccc(Br)cc2)CC1c1ccc(Br)cc1 (stereo unspecified)	28	30	·	3230	·	51	47	37	28
COc1ccc(CNc2nc(S(=O)(=O)c3ccccc3)c(Cl)s2)cc1OC	–	–	–	–	–	–	·	·	·
NC(=O)CSc1ncnc2c1oc1ccccc12	110	120	·	4661	·	153	76	55	53
Cc1cc(C)n(-c2ccc(C(=O)OCC(=O)c3ccc(Br)s3)cc2)n1	27.6	20.5	·	3035	·	35.6	29.5	22.0	–
CC(=O)N1N=C(c2ccc(C)o2)CC1c1ccc(Br)cc1 (stereo unspecified)	–	–	·	–	·	–	·	·	·
CCOC(=O)c1c(NC(=O)C2=C(C)NC(=S)NC2c2ccc(C)cc2)sc(C)c1C (stereo unspecified)	–	–	–	–	2914	–	·	·	·
Cc1[nH]c(=S)c(C#N)c2c1CCCC2	–	–	–	–	–	–	·	·	·
CN(Cc1cn(C)nc1-c1ccccc1F)CC1CCCCO1 (stereo unspecified)	–	–	–	–	–	–	·	·	·
O=C(Nc1ccc2oc(-c3ccc(F)cc3)nc2c1)c1ccccc1F	28	25	·	2348	·	–	–	–	–
COC(=O)c1cc(Cl)c(NC(=O)c2cc3ccccc3o2)cc1OC	50	97	·	3198	·	105	59	53	40
CCSC1=NSC2=NC(=O)/C(=C\c3coc4ccccc4c3=O)C(=N)N12	–	–	–	–	–	22.9	–	–	–
CC1(C)C2CCC1(CS(=O)(=O)Nc1ccc(S(=O)(=O)N3CCCCC3)cc1)C(=O)C2 (stereo unspecified)	–	–	–	–	–	–	·	·	·
COc1ccc2c(c1)Sc1ccccc1N2	–	27	–	–	–	–	–	–	–
COc1ccc(Cn2c(-c3ccc(C)cc3)c[n+]3ccccc23)cc1	–	–	–	–	–	–	·	·	·
Brc1ccc(-c2nc3ccccc3s2)s1	63	71	·	3008	·	93	89	66	59
CC(C)(C)C1CCc2c(sc(NC(=O)c3cccs3)c2C(N)=O)C1 (stereo unspecified)	23.7	–	·	–	·	–	·	·	·
Cc1ccc2cc(C#N)c(SCC(=O)N3CCCc4ccccc43)nc2c1C	–	–	·	–	·	–	·	·	·
CCOC(=O)c1cc(Br)c(=O)n2ccccc12	39	32	·	2044	·	32	–	–	–
Cn1c(=O)cc(SCC(=O)NCCCN2CCN(c3ccccc3F)CC2)c2ccccc21	92	90	·	4083	·	125	52	34	36
CCOc1ccc(S(=O)(=O)Nc2ccccc2C(=O)NCc2ccco2)cc1	–	–	·	–	·	–	·	·	·
O=c1[nH]c2sc3c(c2c(=O)n1Cc1ccccc1)CCC3	–	–	·	–	·	–	·	·	·
COc1ccc(C2=NN(c3ccccc3)C(c3cn(CCC(=O)O)nc3-c3ccccc3)C2)cc1 (stereo unspecified)	–	–	–	–	–	–	·	·	·
CN(C)c1ccc(NC(=O)CSc2nc(N)c(C(=O)Nc3ccc(N(C)C)cc3)s2)cc1	24	–	·	–	·	–	–	–	–
SMILES	PPARg SRC-2 ag	PPARg SRC-1 ag	SRC3 TRFRET art	SRC2 TRFRET art	SRC1 TRFRET art	PPARg SRC-3 ag	PPARg SRC2 conf	PPARg SRC1 ag	PPARg SRC3 ag
Nn1c(SCC(=O)NC2CCCc3ccccc32)nnc1-c1ccc(Cl)cc1Cl (stereo unspecified)	–	–	–	–	–	–	·	·	·
O=C(NN1CCCCC1)c1ccc(COc2ccc(Cl)cc2)cc1	–	–	–	–	–	–	·	·	·
COc1ccc(S(=O)(=O)NCC(=O)N(CC(=O)NCC2CCCO2)c2c(C)cccc2C)cc1 (stereo unspecified)	–	–	·	–	·	–	·	·	·
C=CCn1c(COc2ccc(OC)cc2)nnc1SCn1nnc2ccccc2c1=O	–	–	–	–	–	–	·	·	·
COc1ccc(-c2csc3nc(-c4ccccc4OC)oc(=O)c23)cc1	–	–	–	–	–	–	·	·	·
CCOc1ccc(CCNC(=O)CSc2cc(=O)n(C)c3ccccc23)cc1OCC	26	26	–	2107	2625	–	31	–	–
O=C(OC1CCCCC1=O)c1cc(Cl)ccc1[N+](=O)[O-] (stereo unspecified)	–	–	–	–	–	–	·	·	·
COc1ccc(C2=NN(C(N)=S)C(c3ccccc3)C2)cc1 (stereo unspecified)	53.3	57.4	3054	2602	3172	29.1	58.7	48.1	41.1
CN1CCN(C(=O)CCCOc2cc(=O)n(C)c3ccccc23)CC1	–	–	·	–	·	–	·	·	·
COc1cccc(-c2cc3c(=O)n(-c4ccccc4)c(=S)[nH]c3s2)c1	31	23	·	1988	·	–	–	–	–
Fc1cccc(NC(=S)NNc2c3ccccc3nc3ccccc23)c1	53	45	2517	2526	3530	–	–	–	–
COC(=O)c1ccc2nc(Nc3nc4ccc(F)cc4s3)sc2c1	–	22.8	–	–	2480	–	–	–	–
CC(C)CC(=O)NC(=S)Nc1cccc2nsnc12	87	135	4035	3677	5013	62	137	105	81
CC(=O)c1nc(N2C(=O)CC(Cc3cccc(C)c3)C2=O)sc1C (stereo unspecified)	–	20	·	–	·	–	–	–	–
O=C(Nc1nnc(-c2ccco2)s1)C1CCN(S(=O)(=O)c2ccc(Cl)cc2)CC1	–	34	·	–	·	36	24	–	–
COC(=O)c1ccc(C(=O)NC(=S)Nc2ccc3nc(SC)sc3c2)cc1	–	–	–	–	–	–	·	·	·
COc1ccc(-n2c(O)c(C=Nc3ccccc3)c3ccccc3c2=O)cc1	–	–	–	–	–	–	·	·	·
COc1cc2cc3c(N)c(C(=O)NCc4ccco4)sc3nc2cc1OC	–	21	·	–	·	–	–	–	–
Cc1c(N=Cc2nc3ccccc3n2C)c(=O)n(-c2ccccc2)n1C	–	–	·	–	·	–	·	·	·
COc1ccccc1-c1n[nH]c(=S)n1-c1ccccc1	63.3	61.9	·	2941	·	83.8	56.6	39.4	38.8
O=C(NCC1OCCc2ccccc21)c1cc(COc2ccc(F)cc2Cl)on1 (stereo unspecified)	–	–	–	–	–	–	·	·	·
COc1ccccc1NS(=O)(=O)c1cccc(NC(=O)c2sc3ccccc3c2Cl)c1	–	22	2458	2161	2434	–	–	–	–
